A1 inh – caspase 3/7 activation in MEF A1-2A-BIM cells, primary screen, A1 inhibitor project, cell-based, luminescence, HTS | Caspase-Glo 3/7 luminescence, 3 h; percent of clofoctol response, vehicle zero | AID 2462, 2010 | caspase activation, % (test concentration not listed) | 330,000 tested, 0.066% active;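 active = over half of replicate activation scores above 10%, or exactly half above 10 with the replicate mean above 10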
Mdm2-MdmX inh – inhibitors of human Mdm2-MdmX association, primary screen, cell-based, luminescence, split luciferase, SaOS-2, uHTS; AID 485346, 2010; Protein Mdm4 (Homo sapiens) + E3 ubiquitin-protein ligase Mdm2 (Homo sapiens), …; 330,000 tested, 3% active; SaOS-2 split-luciferase Mdm2/MdmX complementation; inhibition, % at 8 µM;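 active = inhibition of at least 50% at 8 µM in the primary screen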
NTR1 ag – agonists of human NTR1, primary screen, imaging, U2OS cells, beta-arrestin-GFP, high content; Neurotensin receptor type 1 (Homo sapiens), P30989; NTR1-U2OS beta-arrestin-GFP spot imaging, agonist mode; activation, % at 20 µM; 330,000 tested, 0.17% active; AID 493036, 2011;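 active = activation at or above 40% of the spot to cytoplasm intensity ratio, with at least 20 cells analyzed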;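 note: 0% = DMSO without peptide and 100% = 100 nM NTR1 peptide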
697 NFkB inh – inhibitors of PMA/ionomycin-induced NF-kB reporter, 697 cells, primary screen, B-cell NF-kB inhibitor project, cell-based, luminescence, uHTS. 697 B-cell NF-kB luciferase reporter, 16 h. inhibition, % at 4 µM. 330,000 tested, 0.33% active; in the data active = inhibition above about 35%
Beta cell apopt – inhibitors of cytokine-induced beta cell apoptosis, primary screen, luminescence; INS-1E cytokine-induced death, ATP luminescence, 48 h; percent of positive-control rescue, neutral wells zero; protection from apoptosis, % (no concentration beside the values); 300,000 tested, 0.8% active;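 active = Every replicate reaches about 75%, or at least half do and their mean reaches it too, limit read from the data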;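 note: 0% = cytokine-treated negative control wells and 100% = positive control rescue; higher means more ATP so stronger rescue from cytokine killing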
Jurkat NFkB inh – inhibitors of induced NF-kB luciferase reporter, primary screen, TCR NF-kB activation inhibitor project, cell-based, luminescence, uHTS | Jurkat, PMA/ionomycin-induced NF-kB luciferase reporter | inhibition, % at 4 µM | 330,000 tested, 0.53% active; in the data active = inhibition above about 50%
Jurkat NFkB conf – PMA/ionomycin-induced NF-kB reporter inhibitors, Jurkat retest, confirmation, T-cell NF-kB inhibitor project, cell-based, luminescence, single concentration; shares compounds with Jurkat NFkB inh; Jurkat NF-kB luciferase, 16 h; inhibition, % at 4 µM; 2,700 tested, 27% active; AID 435020, 2010;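 active = inhibition reaching about 45% at 4 µM in either replicate, limit read from the data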;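 note: plate controls were PMA/ionomycin stimulated DMSO wells for no effect and unstimulated DMSO wells for full effect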
* hit, by the source's call; . = no result given. Sampled rows, rich in hits. Any-hit rate of the full collection: about 3.8%.

SMILES	A1 inh	Mdm2-MdmX inh	NTR1 ag	697 NFkB inh	Beta cell apopt	Jurkat NFkB inh	Jurkat NFkB conf
CCC(=NC)C1=C(O)CC(c2ccccc2)CC1=O (stereo not given)	0	23	1	-28	.	-38	.
CN(Cc1c(F)cccc1Cl)C(=O)CNC(=O)c1sc2ccccc2c1Cl	0	-62	3	-17	0	-27	.
Oc1ccc(O)c(/C(=N/Nc2ccccc2)c2ccccc2)c1	1	4	2	-31	-17	9	.
COc1ccc(NC(=S)c2ccc(N(C)C)cc2)cc1	0	-176	2	-105	-8	-100	.
Cc1cc(Sc2ccc([N+](=O)[O-])cn2)ccc1Br	0	21	1	14	-11	62*	25
COc1ccc(C(=O)NNC(=O)C(=O)NC2CCCCC2)cc1	0	14	-2	0	-2	9	.
COCc1cc(C)nc(NC2CC(C)(C)NC(C)(C)C2)c1C#N	1	28	0	13	-5	2	.
COc1ccc(CCn2c(=N)c(C(=O)NCC3CCCO3)cc3c(=O)n4ccccc4nc32)cc1 (stereo not given)	0	12	3	-12	-4	-13	.
COc1ccc2oc(C(=O)Nc3ccccn3)c(C)c2c1	-7	-137	0	-214	3	-234	-87
O=[N+]([O-])c1cc(CN2CCCC2)c2cccnc2c1O	0	.	.	.	5	.	.
CCCCNc1c(-c2ccc(OC)c(SC(C)CC)c2)nc2ccc(Cl)cn12 (stereo not given)	-2	7	4	-17	3	3	.
COc1ccccc1NC(=O)Cn1cnc2sc(C(=O)Nc3cc(OC)c(OC)c(OC)c3)c(C)c2c1=O	0	29	0	-1	1	-7	.
O=C(N/C(=C\c1ccco1)C(=O)N1CCCC1CO)c1ccccc1 (stereo not given)	0	20	0	7	-1	-5	.
O=C(Nc1ccc(S(=O)(=O)N2CCCCC2)cc1)c1ccc(CN2CCOCC2)cc1	0	15	6	12	18	62*	61*
CC(C)c1ccc(/C=N/NC(=O)c2ccccc2Cl)cc1	1	44	11	-104	22	52*	10
c1ccc(-c2csc(Nc3ncccn3)n2)cc1	-7	-118	0	-245	-3	-212	-105
CCCCN(Cc1ccco1)S(=O)(=O)c1ccc(-c2ccc(=O)[nH]n2)s1	0	24	1	5	0	-1	.
COc1ccc(OC)c(CCNC(=O)Cn2nc(C)c3c(C)n(-c4ccc(C)cc4)nc3c2=O)c1	1	24	2	14	17	56*	66*
Cc1ccsc1C(=O)NC(C)c1ccccc1 (stereo not given)	0	18	1	25	-7	-7	.
O=C(Nc1cc(C(F)(F)F)ccc1N1CCCC1)C1CCCO1 (stereo not given)	3	1	-3	13	2	-9	.
COC(=O)CSc1nc(-c2cccs2)ccc1C#N	0	-305	2	-85	-1	-153	-97
O=C(Nc1cccc2ccccc12)OC1C=CS(=O)(=O)C1 (stereo not given)	1	25	-3	-45	3	90*	65*
Cc1onc(-c2ccccc2)c1-c1nnc(COC(=O)c2ccc(O)cc2)o1	.	8	7	6	.	9	.
COc1cccc(Cl)c1NC(=O)N1CCN(c2ccnc3cc(Cl)ccc23)CC1	1	24	2	16	1	10	.
CC(C)n1c(CN(C)Cc2ccccc2)nc2c1c(=O)n(C)c(=O)n2C	0	19	5	0	96*	57*	53*
SMILES	A1 inh	Mdm2-MdmX inh	NTR1 ag	697 NFkB inh	Beta cell apopt	Jurkat NFkB inh	Jurkat NFkB conf
CCCN1CCC(=NNc2ccc(S(=O)(=O)N(CC)CC)cc2[N+](=O)[O-])CC1	0	40	3	-12	-4	59*	-7
Cc1ccc(/C=C/C(=O)Nc2ncc(C)s2)o1	-1	-72	0	-1	-3	-36	.
CN(C)S(=O)(=O)c1ccc(Cl)c(NC(=O)CSc2nc3c(cc2C#N)C(=O)CC(C)(C)C3)c1	-1	13	2	14	-2	-2	.
CSc1c(CN2CCN(C)CC2)c2ccccc2n1C	2	3	-1	-14	2	-11	.
CC(Oc1ccc(Cl)cc1Cl)C(=O)Nc1ccncc1 (stereo not given)	2	27	0	-9	0	51*	36
Cc1cc(NC(=O)CSc2nc(C3CC3)nc3sc(C)c(C)c23)no1	1	34	1	-55	.	51*	7
CC(=O)Nc1cccc(C(=O)N/N=C/c2c[nH]c3ccccc23)c1	0	0	1	2	-2	-14	.
Cc1cc(C)n(Cc2cccc(C(=O)N/N=C/c3cccnc3)c2)n1	.	29	0	-10	.	5	.
C[C@H](NC(=O)C1CCC(CNC(=O)[C@@H]2CCCN2C(=O)OC(C)(C)C)CC1)C(=O)O (stereo not given in full)	1	4	-1	-1	2	-32	.
Cc1ccc(C(=O)Nc2ncc(Cc3ccc(SC(F)F)cc3)s2)cc1	1	39	7	-78	14	64*	48*
Cc1ccccc1OCC(=O)Nc1nnc(C2CCCC2)s1	-1	17	0	9	.	4	.
CC1(C)Cc2nc3sc4c(=O)n(CC(=O)NCc5ccccc5)cnc4c3cc2CO1	0	17	-1	-165	3	61*	40
O=[N+]([O-])c1cccc(/C=N/NC2=NCCCCC2)c1	0	-8	-1	-30	-2	-21	.
CSc1cccc(N2CC(C(=O)N3CCN(S(=O)(=O)c4ccccc4Cl)CC3)CC2=O)c1 (stereo not given)	0	-14	-1	2	4	2	.
O=C(Nc1nccs1)c1sc2cc(Cl)ccc2c1Cl	-2	-38	4	-87	22	-93	.
O=c1[nH]c(-c2ccc(F)cc2)nc2c1sc(=S)n2-c1ccccc1	0	11	2	28	38	-2	.
COc1ccc2oc(C(=O)Nc3ccc(C)cn3)c(C)c2c1	-2	-53	0	-119	-4	-92	.

Screens from PubChem.
